A selection: hits, their analogues and other compounds. The true share with any hit is near 3.3%.
H9c2 protect: cardioprotection against H2O2-induced cell death, primary screen, uHTS, H9c2 cells, ATPLite luminescence. H9c2 cardiomyocytes, H2O2 injury protection, 2 h. protection from H2O2 cell death, % at 20 µM. 360,000 compounds, 0.63% hits. AID 588492, 2011;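 active = compounds giving at least 50% protection of heart cells from peroxide-induced death in the single-dose screen, raw or plate-pattern-corrected value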;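 also: 0% = DMSO wells with peroxide and 100% = DMSO wells without peroxide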
Efflux pump inh: inhibitors of Candida efflux pumps in yeast, primary screen, S. cerevisiae, Nile Red, multiplex. S. cerevisiae Candida pump triplex. inhibition, % at 10 µM. 330,000 compounds, 0.44% hits. AID 485275, 2010;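 active = plate passing quality check with inhibition over a set limit, or well fluorescence over plate mean plus 4 SD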;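 also: Nile Red retained in pooled yeast measured as flow cytometry median fluorescence; 0% = buffer negative control and 100% = Enniatin B positive control; higher means more Nile Red kept so more efflux inhibition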
KCC2 mod: KCC2 cotransporter modulators, thallium flux, primary screen, cell-based, HEK293 KCC2, FluoZin-2 fluorescence, MLSMR | KCC2 cells, thallium flux FluoZin-2 fluorescence | B-score of Tl+ flux slope (higher = more flux/activation; lower = inhibition) at 10 µM | 190,000 compounds, 2.2% hits;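 active = thallium flux slope and its plate-corrected score both differing from the plate sample mean at a set confidence after two filtering rounds, in either direction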;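 also: slope of fluorescence scaled to starting intensity during 10 to 20 s after thallium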
Calb FLC: C. albicans growth inhibition with fluconazole, primary screen, CaCi-2 strain, Alamar Blue fluorescence. 300,000 compounds, 0.57% hits. C. albicans CaCi-2 (fluconazole-resistant clinical isolate) + fluconazole, 48 h. growth inhibition, % (test concentration not listed);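 active = growth inhibition above about 58% in most replicates, limit read from the data, passing the limit was not always enough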;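 also: all wells also contain fluconazole at 8 µg/ml as a sub-toxic cotreatment; 0% = median of DMSO wells and 100% = median of geldanamycin control wells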
PHOSPHO1 inh: PubChem AID 1565 | recombinant PHOSPHO1, absorbance phosphatase assay | inhibition, % at 13.3 µM | 290,000 compounds, 1.1% hits | Phosphoethanolamine/phosphocholine phosphatase (Homo sapiens), Q8TCT1; in the data active = inhibition above about 60%
Target sequence (Q8TCT1 whole entry, looked up): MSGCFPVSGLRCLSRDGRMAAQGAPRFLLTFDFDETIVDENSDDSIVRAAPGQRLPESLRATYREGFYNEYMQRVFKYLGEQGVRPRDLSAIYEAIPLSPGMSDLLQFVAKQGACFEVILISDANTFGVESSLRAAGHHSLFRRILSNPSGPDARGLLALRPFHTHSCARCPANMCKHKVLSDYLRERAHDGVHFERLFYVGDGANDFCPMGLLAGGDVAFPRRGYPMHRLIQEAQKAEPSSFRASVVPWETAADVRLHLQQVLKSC
* marks the source's active call; other numbers are inactive results; x = no result given.

SMILES	H9c2 protect	Efflux pump inh	KCC2 mod	Calb FLC	PHOSPHO1 inh
O=C(c1cc2nc(-c3ccccc3)cc(-c3ccccc3)n2n1)N1CCN(C(=O)c2ccco2)CC1	104*	0	-0.81	-8	4
CCc1ccc(-n2cc(-c3ccc([N+](=O)[O-])cc3)[nH]c2=S)cc1	-1	0	3.7	-4	-18
COc1cccc(-n2nc3c(=S)[nH]nc(C)c3c2C)c1	2	0	x	-6	60*
O=C(NCc1ccc(Cl)cc1)c1ncn[nH]1	9	0	0.22	-9	73*
COc1cccc(-c2nc3c(c(SCC(=O)N4CCOCC4)n2)Cc2c(CO)cnc(C)c2O3)c1	72*	0	x	4	21
CCOC(=O)c1nc(Nc2ccccc2CC)c2ccccc2n1	0	0	x	-15	-2
CCN(CC)CCn1c(O)c(N=O)c2ccccc21	2	0	0.89	0	15
O=C(Cn1c(=O)oc2ccccc21)Nc1ccc(Cl)cc1Cl	6	0	x	-2	x
Cc1ccc(-c2csc3nnc(SCC(=O)N4CCN(Cc5ccccc5)CC4)n23)cc1	1	1	-0.74	1	74*
CC(OC(=O)c1cccc(S(=O)(=O)N2CCOCC2)c1)C(=O)NC1CCCCC1C (centres undefined)	1	0	x	x	x
CN(C)c1cccc(C(=O)NCC(c2ccco2)N(C)C)c1 (centres undefined)	2	0	x	0	23
CCOC(=O)CN1NC2(CCCCC2)NC1=S	8	0	1.2	-9	100*
COC(=O)c1ccc(-c2ccc(/C=N/NC(=O)Cc3nnc(N)s3)o2)cc1	6	0	-0.0014	6	-7
CNC(=S)N/N=C/c1ccccc1Cl	-3	0	2.1	2	-11
O=C(NNC(=O)c1cc(Cl)ccc1O)c1ccc(NS(=O)(=O)c2cccs2)cc1	40	0	x	84*	x
COc1cccc(NC(=O)[C@H](C)NC(=O)N2CCn3c2nc2ccccc23)c1	1	0	x	-8	65*
CCn1c(-c2csc3ccccc23)n[nH]c1=S	7	0	1	30	-6
COCCCn1c(SC(C)C(=O)NC2CC2)nc2ccccc2c1=O (centres undefined)	6	0	x	4	x
Cn1c(=O)c2c(nc(Br)n2Cc2ccc3ccccc3c2)n(C)c1=O	87*	0	0.16	-8	-18
CCOc1ccc2nc(N=NC3=C(O)CC(C)(C)CC3=O)sc2c1	51*	0	3	89*	9
C/C(=N\NC(N)=O)c1ccc(Cl)s1	0	0	-0.86	6	32
CCOc1ccccc1N1CCN(C(=S)Nc2ccc(S(=O)(=O)Nc3ncccn3)cc2)CC1	9	0	x	-5	8
Oc1ccc2oc3c(c2c1/C=N/n1cnnc1)CCCC3	60*	0	1.2	22	7
Cc1ccc(C)c(-c2nnc(NC(=O)C3=COCCO3)o2)c1	5	0	x	15	x
O=C(NC(c1ccc(Cl)cc1)c1ccccn1)C1CCN(CCOc2ccc(Cl)cc2Cl)CC1 (centres undefined)	-32	x	x	x	x
SMILES	H9c2 protect	Efflux pump inh	KCC2 mod	Calb FLC	PHOSPHO1 inh
CC(C)n1c(=N)c(C(=O)NCCc2ccccc2)cc2c(=O)n3ccccc3nc21	6	0	-1.2	1	63*
CNC(=S)N/N=C(\C)c1ccc(C)c(C)c1	-5	0	5.1*	-20	6
CCCS(=O)(=O)c1nnnn1-c1cccc(OC)c1	-24	0	0.12	82*	0
O=C(COC(=O)c1ccc(S(=O)(=O)Nc2ccccc2)cc1)NCCN1C(=O)CSC1=O	7	0	0.97	-7	9
CN1/C(=C\C(=O)C[n+]2ccc(C(=O)c3ccccc3)cc2)C(C)(C)c2ccccc21	-18	0	-0.48	98*	-9
CCOc1cc(/C=C(\C#N)C(=O)Nc2ccc(S(N)(=O)=O)cc2)ccc1OCCN1CCOCC1	56*	-9	x	-3	24
Cc1cc(N=Cc2cc(Br)ccc2O)no1	57*	-1	-0.51	-1	46
O=c1c(C=NCCCn2ccnc2)c(-c2ccccc2)[nH]n1-c1nc2ccccc2s1	6	0	x	-11	48
CC1(C)CC(=O)C=C(C(=O)N2CCCC(C(=O)c3cccc(Cl)c3)C2)O1 (centres undefined)	-5	0	0.58	-14	48
CC(=O)Nc1ccc(S(=O)(=O)N(C)CC(=O)OCC(=O)Nc2cc(C)on2)cc1	0	0	x	x	x
CSc1nc(N)nc2c1ncn2CC(=O)NCc1ccc2[nH]ccc2c1	-9	0	x	x	x
COc1ccc2cc(C(c3nnnn3Cc3ccccc3)N3CCCCCC3)c(=O)[nH]c2c1 (centres undefined)	1	0	-1.9	-1	94*
O=C(NC(=S)Nc1ccc2[nH]c(=O)[nH]c2c1)c1cccc(F)c1	1	0	x	-7	14
COn1c(SC(C)C)nc2ccccc2c1=O	3	0	0.23	40	-80
Cc1ccc([N+](=O)[O-])cc1NC(=O)C(C)NS(=O)(=O)c1ccc(F)cc1 (centres undefined)	4	0	0.32	2	42
Cc1ccc2cc(C#N)c(N3CCN(C(=O)c4cccs4)CC3)nc2c1	58*	0	x	2	51
Cc1ccc(OCC(=O)NNC(=S)NC(=O)c2ccc(Br)o2)c(C)c1	36	0	x	-14	-8
O=C(CN1C(=O)/C(=C\C=C\c2ccccc2)SC1=S)Nc1ccc(F)cc1	-6	0	-0.81	1	-39
CCN1CCc2c(sc(NC(=O)c3ccc(S(=O)(=O)N(CC)c4ccccc4)cc3)c2C(N)=O)C1	-11	0	x	-11	56
CCn1c(COc2cc(C)cc(C)c2)nnc1SCC(=O)N1CCN(c2ccccc2)CC1	-6	0	x	-2	73*
CC(C)CC(=O)Nc1ccc(C(=O)COC(=O)Cc2n[nH]c(=O)c3ccccc23)cc1	72*	0	x	x	x
N#CCn1cnc2c(oc3ccccc32)c1=O	4	0	x	-3	3
O=C(NCc1ccc(F)cc1)C(Cc1ccccc1)n1cccc1 (centres undefined)	-1	0	-2.8	17	23
Cc1cccc(NC(=S)NNC(=O)c2ccc(Br)o2)c1	-7	0	1.3	-8	88*
N=c1sccn1CC(=O)Nc1cc(Cl)ccc1Oc1ccccc1	12	0	-0.28	-2	69*
O=[N+]([O-])c1ccc(Nc2ccccc2)c2nonc12	-17	0	x	89*	23
